# This is a sample that favours compounds with a hit; in the whole collection about 3.1% have one here.
# TRb SRC2 PPI – qHTS for Inhibitors of the Interaction of Thyroid Hormone Receptor and Steroid Receptor Coregulator 2. TRbeta-SRC2 peptide binding, fluorescence polarization; receptor liganded with 1 µM T3. 280,000 tested, 0.065% active. Thyroid hormone receptor beta (Homo sapiens), P10828. Potency, µM (series often up to 106 µM), for inactives: top-dose activity change, negative = inhibition, most hits filed as inhibitors;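 further: plate controls were bound peptide for no effect and peptide without receptor for full effect; nearly all actives have a fitted effect of over 50% in size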
# Target sequence (P10828 whole entry, looked up): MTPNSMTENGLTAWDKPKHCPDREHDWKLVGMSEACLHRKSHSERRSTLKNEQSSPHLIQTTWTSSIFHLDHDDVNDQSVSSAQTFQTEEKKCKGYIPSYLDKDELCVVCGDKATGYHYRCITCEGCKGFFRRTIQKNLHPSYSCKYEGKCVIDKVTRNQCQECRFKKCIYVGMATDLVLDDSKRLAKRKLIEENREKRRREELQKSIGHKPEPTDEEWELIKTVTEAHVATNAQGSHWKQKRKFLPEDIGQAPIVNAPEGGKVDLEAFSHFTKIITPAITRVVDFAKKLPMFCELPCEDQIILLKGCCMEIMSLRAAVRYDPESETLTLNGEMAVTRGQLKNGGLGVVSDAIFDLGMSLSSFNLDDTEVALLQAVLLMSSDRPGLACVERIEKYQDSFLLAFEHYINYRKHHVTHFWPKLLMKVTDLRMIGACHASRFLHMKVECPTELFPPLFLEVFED
#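 Fluorescence polarization of 20 nM Texas Red SRC2 peptide with 0.6 uM human TRb ligand-binding domain, in Tris buffer with 1uM T3 and 5% DMSO. Incubated 5 hr ambient; normalized to unbound and bound controls.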
# Tau ThT inhib – qHTS for Inhibitors of Tau Fibril Formation, Thioflavin T Binding; Microtubule-associated protein tau (Homo sapiens), P10636; recombinant tau K18 P301L, heparin-induced fibrillization, ThT fluorescence; Potency, µM (doses to about 57.4 µM), without a hit: at the highest dose activity, negative = inhibition, usual class: inhibitors; 270,000 tested, 2.1% active; AID 1460, 2008; further: nearly all actives have a fitted effect of over 55% in size
# Target sequence (P10636 561-689 P618L limits assumed): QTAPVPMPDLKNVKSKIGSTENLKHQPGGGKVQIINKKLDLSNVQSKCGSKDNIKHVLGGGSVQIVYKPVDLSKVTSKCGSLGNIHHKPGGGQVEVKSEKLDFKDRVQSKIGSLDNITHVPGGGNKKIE
#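 Fibril formation assay: tau K18 P301L at 15 uM with trace Alexa 594 label, heparin inducer 20 uM, pH 7 sodium acetate buffer, 37 C for 6 hr; endpoint ThT signal.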
# TR SRC2 fluor cs – Total Fluorescence Counterscreen for Inhibitors of the Interaction of Thyroid Hormone Receptor and Steroid Receptor Coregulator 2 | Potency, µM (titrated, usually from 106 µM), for the others: top-dose fluorescence change, negative = quenching | TRb/SRC2 Texas Red total fluorescence interference | 280,000 tested, 0.29% active; active means well fitted curve in either direction with a large enough effect; inconclusive means small, poorly fitted or top-dose-only effect
#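 Flags fluorescent or light-absorbing compounds by total fluorescence, S + 2P, at 555 nm excitation and 632 nm emission. Mixture: 20 nM Texas Red SRC2 peptide, 0.6 uM human TRb LBD, 1 uM T3, 5% DMSO; compound exposure 5 h at ambient temperature.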
# Tau FP inhib – qHTS for Inhibitors of Tau Fibril Formation, Fluorescence Polarization; Microtubule-associated protein tau (Homo sapiens), P10636; K18 P301L tau heparin fibrillization, Alexa594 FP, 6 h; Potency, µM (doses to about 57.7 µM), inactives show at the highest dose activity, negative = inhibition, hits mostly inhibitors; 280,000 tested, 0.39% active; AID 1468, 2008; further: nearly all actives have a fitted effect of over 55% in size
#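 K18 P301L tau (15 uM unlabeled/0.24 uM Alexa 594-labeled, final) + compound + heparin 20 uM final; 100 mM NaOAc pH 7; 6 hr 37 C; ThT 30 uM final added, 1 hr RT; FP ex 555/em 632 nm.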
# Tau fluor counter – Counterscreen qHTS for Inhibitors of Tau Fibril Formation, Fluorescence Polarization; tau K18 P301L Alexa594 fluorescence, heparin fibrillization; 280,000 tested, 0.93% active; Potency, µM (series often up to 57.7 µM), for the others: at the top dose activity change, negative = decrease; AID 1463, 2008; further: nearly all actives have a fitted effect of over 55% in size
#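 Human tau K18 P301L (15 uM unlabeled, 0.24 uM Alexa 594-labeled) in 100 mM sodium acetate pH 7 with 20 uM heparin, 6 hr at 37 C. ThT 30 uM added, 1 hr ambient; Alexa 594 FP and total fluorescence read at 555/632 nm.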
# Numbers without * were called inactive; ? = inconclusive; · = not tested or not shown; [ ] = another dose, or the depositor's remark. Unless noted, the call rests on the fitted dose curve; in most records, active means well fitted curve in the direction sought with a large enough effect; inconclusive means small, poorly fitted or top-dose-only effect, or another doubt; inactive means no such curve, though single readings can be large; an effect the other way counts as inactive or inconclusive. Unless noted, on the % scale 0 is the no-effect control and ±100 the full control effect; potency means the concentration at half of the fitted maximal effect.
SMILES,TRb SRC2 PPI,Tau ThT inhib,TR SRC2 fluor cs,Tau FP inhib,Tau fluor counter
COc1cccc(-n2cc(C(=O)Oc3ccc(F)cc3)c3ccccc3c2=O)c1,1%,-4%,-1%,-5%,-13%
CCn1c(=O)c2cc(C(=O)N3CCN(c4cccc(Cl)c4)CC3)sc2c2ccccc21,-1%,-15%,-7%,-1%,-20%
CC1CC2(CCCCC2)Nc2ccc3ccccc3c21 (stereo not given),0%,?,-3%,5%,-25%
O=Cc1cc(N=Nc2cccc(C(=O)O)c2)ccc1O,4%,4µM*,?,-8%,-13%
COc1ccc(NS(=O)(=O)c2ccc3c(c2)[C@H]2C=CC[C@H]2[C@@H](c2ccc(C(=O)O)cc2)N3)cc1,10%,25µM*,-8%,-17%,?
CSCC[C@H](NC(=O)[C@H](Cc1c[nH]c2ccccc12)NC(=O)CCNC(=O)OC(C)(C)C)C(=O)N[C@@H](CC(=O)O)C(=O)N[C@@H](Cc1ccccc1)C(N)=O,4%,·,-1%,·,·
COc1cc(CN(C(=S)NCC(=O)NC2CC2)C2CCCC2)cc(OC)c1OC,?,-10%,0.089µM*[quencher],1%,-11%
COc1cc(C(C)C)c2c(c1)S(=O)(=O)N(COc1cc(=O)n3cccc(OCCN4CCCCC4)c3n1)C2=O,4%,·,-17%,·,·
COCOc1c2c(c(OCOC)c3c(OCOC)cccc13)/C(=N/NS(C)(=O)=O)C1=C2CCCC1,2%,-14%,-1%,5%,-16%
CC(C)(C)/C(O)=C/c1nc2ccccc2oc1=O,-2%,-2%,-9%,-6%[2.34 µM],-4%
COc1cc(CN(C(=O)c2ccc(OC(C)C)cc2)c2ccccn2)cc(OC)c1OC,-11%,?,?,6%,-26%
COCCNC(=O)CSc1nc2cc3c(cc2c(=O)n1CCCC(=O)NCc1ccc2c(c1)OCO2)OCO3,-1%,4%,-2%,-3%,-1%
O=C(O)/C=C/C(=O)Nc1ccc(OC(F)(F)Cl)cc1,-6%,3%,-1%,-1%,6%
COc1ccc2[nH]c(C)c(CCNc3ccc(C(F)(F)F)cc3[N+](=O)[O-])c2c1,8%,?,-1%,?,11µM*[quencher]
CCOC(=O)Cc1csc(NC(=O)c2sc3nc4ccc(C)cc4cc3c2N)n1,-3%,3.2µM*,-4%,9%,-16%
O=C1C(Nc2ccccc2)=C/C(=N/S(=O)(=O)c2cccs2)c2ccccc21,-19%,3.5µM*,-5%,?,8.9µM*[quencher]
O=Cc1[nH]c2ccccc2c1N(C(=O)CCl)c1ccccc1,1%,32µM*,0%,?,-27%
COc1ccc(NC(=O)c2ccc3c(c2)N(Cc2cccc(Cl)c2)C(=O)c2ccccc2S3=O)cc1Cl (stereo not given),-5%,4%,1%,?,-22%
COc1ccc2ccccc2c1/C=N/N1C(=O)CSC1=S,28%,11µM*,-21%,-11%,-29%
O=C(N/N=C/c1cccc(OC(=O)c2ccc3c(c2)OCO3)c1)c1cncc(Br)c1,?,?,-14%,?,?
CC(C)C(=O)Nc1nc(-c2ccc([N+](=O)[O-])cc2)cs1,2%,-14%,-4%,4%,-3%
O=C(NCCc1ccccc1)c1ccc2nc(-c3ccco3)c(-c3ccco3)nc2c1,9%,7.1µM*,28µM*[quencher],?,?
COCCN=c1scc(-c2cc(OC)c(OC)c(OC)c2)n1/N=C/c1c(C)[nH]c2ccccc12,0%,?,6%,6%,7.9µM*[quencher]
CC/C=C/[C@@H](c1ccccc1)[C@H](C)C(O)CC(=O)SC(C)(C)C (stereo not given in full),-4%,·,-1%,·,·
Oc1ccc(/C=N/Nc2cc(N3CCCC3)nc(N3CCCC3)n2)cc1O,2%,25µM*,-4%,-13%,16µM*[quencher]
SMILES,TRb SRC2 PPI,Tau ThT inhib,TR SRC2 fluor cs,Tau FP inhib,Tau fluor counter
O=c1n(CCO)c(=O)n(CCO)c(=O)n1CCO,0%[201 µM],·,-4%[201 µM],·,·
CC1=C(C(=O)Nc2ccc(C)cc2C)C(c2cccs2)n2nc(SCc3ccccc3Cl)nc2N1 (stereo not given),-10%,1%,4%,?,-1%
O=C(COCC(=O)Nc1cccc(C(F)(F)F)c1)Nc1cccc(C(F)(F)F)c1,-15%,5%,-1%,11µM*,?
CC(=O)OCON[N+]([O-])=NC1CCCCC1,-3%,·,0%,·,·
Cc1cccc(N2C(=O)CCSC23C(=O)N(Cc2ccc(F)cc2)c2ccccc23)c1 (stereo not given),-4%,?,?,?,-15%
COc1ccc(-c2cc(C3CCN(c4ccc(C(C)=O)cc4[N+](=O)[O-])CC3)[nH]n2)cc1,2%,3.5µM*,-4%,-6%,?
COc1ccc(-c2ccc(OC)c(C3C4C=CCCC4(C)C(=O)N3Cc3ccccc3)c2)cc1 (stereo not given),-2%,·,0%,·,·
CC(=O)OCCN(C)c1cc(SC(C)C)c2nonc2c1[N+](=O)[O-],1%,14µM*,-4%,-17%,?
Cc1cc(N2CCN(C)CC2)nc2ccc(NC(=O)Nc3cccc(Cl)c3)cc12,-2%,14µM*,-19%,?,4µM*[quencher]
COCCNC(=O)CN(C(=O)CCC(=O)Nc1ccccn1)c1ccc(F)c(Cl)c1,-1%,6.3µM*,-5%,7%,?
CC(C)(C)OC(=O)N1CCCC1C(=O)NC1COC2CC(n3cc(F)c(=O)[nH]c3=O)OC12 (stereo not given),3%,·,1%,·,·
CC1(C)CC(N)CC(C)(CN)C1 (stereo not given),-2%[201 µM],·,-2%[201 µM],·,·
CC(=O)/C=C/C1C(C)=CCCC1(C)C (stereo not given),-1%[201 µM],·,0%[201 µM],·,·
CC(C)C[C@H](NC(=O)c1[nH]cnc1C(=O)Nc1ccccc1)C(=O)OC(C)(C)C,1%,9%,-1%,22µM*,?
Cc1oc2ncn(CC(C)C)c(=O)c2c1C(=O)N(Cc1ccccc1)C(C)C,-5%,-3%,-18%,-11%,-5%
CC1=Nc2cc(C(=O)O)ccc2Sc2ccc(C)cc21,9%,4%,-4%,5%,9%
O=C(NNC(=O)c1cc2cc(Br)ccc2oc1=O)c1ccc(O)cc1O,0%,8.9µM*,-16%,3%,?
COc1ccc(-c2nc(-c3ccccc3)c(-c3cc([N+](=O)[O-])ccc3C)[nH]2)cc1O,0%,?,-5%,4%,14µM*[quencher]

# Source: PubChem BioAssay
